Results on 24 molecules are retold here after PubChem BioAssay (Tox21).

Molecules are shown by their SMILES. Results filed as inconclusive are left out. A number with no mark means an inactive call. Activity calls are given as the source filed them. Calls follow the shape of the dose curve; as a rule, active = well fitted cell-killing curve with a large enough effect in the repeat runs; inconclusive = weak or mixed curves; inactive = flat fitted curve, though single readings scatter.
% is scaled to controls: 0 for no effect and ±100 for the full control effect; potency is read from the fitted curve at half-maximal effect.

A short description of the experiment: qHTS RealTime-Glo MT Cell Viability Assay in HepG2 cells - 8 hour (AID 1224873). Also: nearly all actives have a fitted effect of over 55% in size. To be noted: RealTime-Glo luminescence; series mostly up to 76.8 µM; viability change, negative = cytotoxic: at the top concentration. A digest of the protocol:
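HepG2 cells mixed with RealTime-Glo MT reagents (NanoLuc plus cell-permeant prosubstrate) were seeded at 600 cells/well, incubated 5 h at 37 C/5% CO2, then pinned with compounds in DMSO; nonlytic luminescence tracked viability during 40 h treatment.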
On the technique in general: In qHTS, concentration-response curves come from the screen itself.
In the case of `CCC(=O)CC(C)CC` (centres undefined), the viability change, negative = cytotoxic is 1.82% [at 0.29 µM].

For the molecule `C=C/C=C/C=C/CCCCC`, the viability change, negative = cytotoxic is -19.2% [at 15.8 µM]. The same measure, in the same setting: as for `Oc1c(Br)cc(Br)c2cccnc12`, the figure is -11.7% [at 35.3 µM]; as for `CCCCCCCC/C=C\CCCCCCCC(=O)NCc1ccc(O)c(OC)c1`, -8.04% [at 35.3 µM]. With `CCCOc1sc(C(=O)N2CCC(c3cc(CN)ccc3F)CC2)c(C)c1Br`, the Potency was 31.8 µM (active). Take `O=S(O)O`: the viability change, negative = cytotoxic was 3.13% [at 15.8 µM].

On to `NCCCCCCNCCCCCCN`, for which the “viability change, negative = cytotoxic” value was -1.01%.

In the case of `C=CC/C=C/C/C=C/C/C=C/C`, the “viability change, negative = cytotoxic” value was 1.93%.

Turning to `C=CCCCCCCC=C`, the “viability change, negative = cytotoxic” value is -0.335%. Still for that read-out and setting: as for `CCCCN(C)C`, the figure is -1.02%.

`CC(NCCC(c1ccccc1)c1ccccc1)c1ccccc1` (centres undefined): the Potency is 21.3 µM (active). Regarding `CCCCCCCCCCCCCCCC`, the “viability change, negative = cytotoxic” value was 0.133%. Still for that read-out and setting: as for `CCc1cccc(CC)c1NC(=O)C(=O)O`, the figure is 1.67%; as for `O=C1OC(OC(=O)c2cccnc2Nc2cccc(C(F)(F)F)c2)c2ccccc21` (centres undefined), -8.69% [at 35.3 µM]. Consider `CN1[C@@H]2CC[C@H]1CC(OC(=O)C(CO)c1ccccc1)C2` (some centres undefined), for which the Potency result is “inactive”. In the case of `CC(COC(=O)c1ccccc1)OC(=O)c1ccccc1` (centres undefined), the “viability change, negative = cytotoxic” value was -4.19%.

With `CCOC(=O)CN`, the “viability change, negative = cytotoxic” value is -2.76%. In the case of `COC(=O)CC(C)CCC=C(C)C` (centres undefined), the “viability change, negative = cytotoxic” value was -1.75%. Same read-out and setting: the result for `CCCCCCCC(=O)OCC` reads -17.9%; that for `CCOC(/C=C(\C)CCC=C(C)C)OCC`, -1.36%.

In the case of `CCC1CCCCC1`, the “viability change, negative = cytotoxic” value was -10.3%. For `CCCCCCCCCCCCCCNCCO`, the Potency was 19 µM (active). As for `O=C1c2c(O)ccc(O)c2C(=O)c2c(NCCNCCO)ccc(NCCNCCO)c21`, the “viability change, negative = cytotoxic” value is -17.9% [at 35.3 µM]. For the molecule `Cc1c(-c2ccc(O)cc2)n(Cc2ccc(OCCN3CCCCCC3)cc2)c2ccc(O)cc12`, the Potency is 23.9 µM (active).
